Where “and” joins values, the source holds several entries; their conditions need not be identical. Identical values can stand only once. Results filed as inconclusive are left out. Where a call stands in place of a potency, no number is given. Where a structure was tested more than once in an assay, its records may differ in their call. Calls of active or inactive are those of the source. Calls follow the shape of the dose curve; as a rule, active = well fitted curve in the direction sought with a large enough effect; inconclusive = small, poorly fitted or top-dose-only effect, or another doubt; inactive = no such curve, though single readings can be large; an effect the other way counts as inactive or inconclusive.
Experiments:
[1] = P-glycoprotein substrates identified in KB-8-5-11 adenocarcinoma cell line, qHTS therapeutic library screen (AID 1346987); also: nearly all actives have a fitted effect of over 65% in size
Outline: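 KB-8-5-11: colchicine-selected sub-line of KB-3-1 over-expressing P-gp; assay medium lacked colchicine. 72 h drug exposure at 37 degree C, CellTiter-Glo.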

[2] = NS1 protein of Zika virus - qHTS assay to identify small molecule inhibitors in human HEK 293 cells (AID 1347053); also: nearly all actives have a fitted effect of over 55% in size
Outline: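 Following 20 h seeding, HEK 293 cells took compound, then 1 h later ZIKV MR766 (MOI = 0.5). Incubation ran 24 h at 37 C before TR-FRET detection of NS1; a drop in signal indicates inhibition.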

[3] = qHTS of pediatric cancer cell lines to identify multiple opportunities for drug repurposing: Primary screen for TC32 cells (AID 1347089); also: nearly all actives have a fitted effect of over 60% in size
Outline: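 In the primary qHTS, MIPE compounds were tested at 11 concentrations (0.78 nM to 46 µM) and NPC compounds at 8 (0.59 nM to 46 µM) on TC32 cells for 48 h. CellTiter-Glo luminescence gave viability.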

[4] = qHTS of pediatric cancer cell lines to identify multiple opportunities for drug repurposing: Primary screen for SJ-GBM2 cells (AID 1347091)
Outline: (§1)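 Viability measured as metabolically active cells via CellTiter-Glo luminescence following 48 hours of compound exposure, 11-point dilutions in confirmatory testing. 500-1,000 cells/well plated 5 hours before dosing; controls were DMSO and 2.3 µM bortezomib.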

[5] = qHTS of pediatric cancer cell lines to identify multiple opportunities for drug repurposing: Primary screen for NB-EBc1 cells (AID 1347095)
Outline: (§2)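 Quantitative HTS format: each compound titrated (MIPE 11 points from 0.78 nM, NPC 8 points from 0.59 nM) onto cells plated 5 hours earlier. After 48 h at 37 degrees C, CellTiter-Glo luminescence was recorded.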

[6] = qHTS of pediatric cancer cell lines to identify multiple opportunities for drug repurposing: Primary screen for Saos-2 cells (AID 1347097); also: nearly all actives have a fitted effect of over 40% in size
Outline: as §2

[7] = qHTS of pediatric cancer cell lines to identify multiple opportunities for drug repurposing: Primary screen for DAOY cells (AID 1347090); also: nearly all actives have a fitted effect of over 55% in size
Outline: as §1

[8] = qHTS of pediatric cancer cell lines to identify multiple opportunities for drug repurposing: Primary screen for SK-N-MC cells (AID 1347093)
Outline: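 Metabolically active cells were quantified by ATP-dependent luminescence (CellTiter-Glo, 15 min at room temperature) following 48 h treatment. Cells had been plated at 500-1,000 per well and settled for 5 h beforehand.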

[9] = qHTS of pediatric cancer cell lines to identify multiple opportunities for drug repurposing: Primary screen for BT-37 cells (AID 1347094)
Outline: as §2

[10] = qHTS of pediatric cancer cell lines to identify multiple opportunities for drug repurposing: Primary screen for U-2 OS cells (AID 1347096); also: nearly all actives have a fitted effect of over 50% in size
Outline: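 Viability after 48 h compound treatment at 37C, 500-1,000 cells/well, read as ATP luminescence with CellTiter-Glo. Primary screens used 11-point (MIPE, 0.78 nM-46 µM) or 8-point (NPC, 0.59 nM-46 µM) final concentrations; follow-up screens used 11-point dilutions.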

[11] = qHTS of pediatric cancer cell lines to identify multiple opportunities for drug repurposing: Primary screen for SK-N-SH cells (AID 1347098); also: nearly all actives have a fitted effect of over 65% in size
Outline: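 Cells (500-1,000/well) rested 5 h, then received compounds for 48 h; metabolically active cells were measured by CellTiter-Glo luminescence. Final concentrations spanned up to 46 µM (MIPE, 11-point) or 0.59 nM-46 µM (NPC, 8-point) in primary screens, 11-point in follow-ups.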

[12] = qHTS of pediatric cancer cell lines to identify multiple opportunities for drug repurposing: Primary screen for A673 cells (AID 1347092); also: nearly all actives have a fitted effect of over 45% in size
Outline: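 48 h compound exposure, A673, 500-1,000 cells/well, 37 degrees C/5% CO2. MIPE: 11-point, 0.78 nM-46 µM; NPC: 8-point, 0.59 nM-46 µM (final). Readout CellTiter-Glo luminescence after 15 min RT.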
Potency is read from the fitted curve at half-maximal effect.

Compound | Potency [1] | Potency [2] | Potency [3] | Potency [4] | Potency [5] | Potency [6] | Potency [7] | Potency [8] | Potency [9] | Potency [10] | Potency [11] | Potency [12]
OCCn1cc(-c2ccc3c(c2)CCC3=NO)c(-c2ccncc2)n1 | inactive | inactive | inactive | inactive | inactive | inactive |  |  |  |  |  | 
CC(C)(CO)[C@@H](O)C(=O)NCCC(=O)O | inactive | inactive | inactive |  | inactive | inactive | inactive | inactive | inactive | inactive | inactive | 
CN1[C@H]2CC[C@H]1CC(OC(=O)c1c[nH]c3ccccc13)C2 (stereo partly drawn) | inactive | inactive | inactive | inactive | inactive |  |  |  | inactive | inactive |  | inactive
COc1c(C)c2c(c(O)c1CC=C(C)CCC(=O)OCCN1CCOCC1)C(=O)OC2 | 7.43 µM (active) | 0.526 µM (active) | 4.66 µM (active) | inactive | 0.59 µM (active) | inactive |  | 1.18 µM (active) | 1.53 µM (active) |  |  | 
CC(C)[C@H](O)C(=O)N[C@@H](C)C(=O)N[C@@H]1C(=O)N(C)CCc2ccccc21 | inactive | inactive | inactive | inactive | inactive |  |  | 18.7 µM (active) | inactive | inactive | inactive | 23.5 µM (active)
NC(N)=Nc1nc(CSCCC(N)=NS(N)(=O)=O)cs1 | inactive | inactive | inactive | inactive |  | inactive |  | 10.5 µM (active) | inactive | inactive |  | 
C[C@H](CCC(=O)O)[C@H]1CC[C@H]2[C@H]3[C@@H](CC[C@]12C)[C@@]1(C)CC[C@@H](O)C[C@H]1C[C@@H]3O | inactive | inactive | inactive |  | 14.8 µM (active) | inactive | inactive |  | 27.3 µM (active) | inactive | inactive | 
NCc1c[nH]c(=S)n1[C@H]1CCc2c(F)cc(F)cc2C1 | inactive | inactive | inactive | 26.4 µM (active) | 23.5 µM (active) | 18.7 µM (active) |  | 10.5 µM (active) | 30.6 µM (active) | inactive |  | 18.7 µM (active)
CCOc1ccccc1N=Nc1c(C)[nH]n(-c2nc(-c3ccccc3)cs2)c1=O | inactive | inactive | inactive |  | inactive |  |  | 0.209 µM (active) | inactive | inactive |  | 
CCn1c(-c2nonc2N)nc2cncc(CNC3CCNCC3)c21 | inactive | inactive | inactive |  |  | 11.8 µM (active) |  | inactive | inactive | inactive | 24.1 µM (active) | 14.8 µM (active)
CCN(CC)CCCCNc1nc2cc(Cl)c(Cl)cc2nc1-c1ccc(-c2cccs2)s1 | 9.35 µM (active) | inactive | inactive | 10.5 µM (active) | 20.9 µM (active) | 18.7 µM (active) |  | 13.2 µM (active) | 27.3 µM (active) |  |  | 11.8 µM (active)
c1ccc(CNc2nc(N3CCOc4ccccc43)nc3c2CCCC3)cc1 | inactive | inactive | inactive |  |  |  | inactive |  |  | inactive |  | inactive
CC[C@H](CC#N)OC(=O)N[C@@H](C)c1cccc(NC(=O)Nc2ccc(-c3cnco3)c(OC)c2)c1 | 5.9 µM (active) and 5.8 µM (active) | 0.235 µM (active) | 1.04 µM (active) |  | 0.296 µM (active) | 18.7 µM (active) |  | 0.59 µM (active) | 0.485 µM (active) |  | inactive | 0.743 µM (active)
O=S(=O)(O)c1ccc2cc(N=Nc3cc(S(=O)(=O)O)c4cccnc4c3O)ccc2c1 | inactive | inactive | inactive |  |  |  |  | 18.7 µM (active) |  |  |  | 
COc1c(C)c2c(c(O)c1CC=C(C)CCC(=O)O)C(=O)OC2 | 6.62 µM (active) | 0.526 µM (active) | 5.23 µM (active) |  | 0.743 µM (active) | inactive |  | 1.18 µM (active) | 1.53 µM (active) |  |  | 
CCCCOCCOc1nc(-c2ccc(C(=O)O)c(F)c2)sc1C | inactive | inactive | inactive | inactive | inactive | inactive |  |  | inactive | inactive | 6.81 µM (active) | inactive
CC(C)(OCc1nn(Cc2ccccc2)c2ccccc12)C(=O)O | inactive | inactive | inactive |  | 11.8 µM (active) | inactive |  | 26.4 µM (active) | inactive | inactive | 30.4 µM (active) | 
Cc1ccc(C(=O)N(CCCN)[C@@H](c2nc3cc(Cl)ccc3c(=O)n2Cc2ccccc2)C(C)C)cc1 | 0.118 µM (active) | inactive | 0.0165 µM (active) |  | 0.001 µM (active) | 0.001 µM (active) | 0.0015 µM (active) | 0.0017 µM (active) |  | inactive | inactive | 0.001 µM (active)

Compound | Potency [1] | Potency [2] | Potency [3] | Potency [4] | Potency [5] | Potency [6] | Potency [7] | Potency [8] | Potency [9] | Potency [10] | Potency [11] | Potency [12]
CC(C)c1c(C(=O)Nc2ccccc2)c(-c2ccccc2)c(-c2ccc(F)cc2)n1CC[C@H](O)C[C@@H](O)CC(=O)O | inactive | inactive | inactive |  |  | 6.62 µM (active) | 11.8 µM (active) | 23.5 µM (active) |  | 18.7 µM (active) |  | 18.7 µM (active)
O=C(c1ccc(C(=O)N2CCC(N3CCCC3)CC2)c(Nc2ccccc2)c1)N1CCC(N2CCCC2)CC1 | inactive | inactive | inactive | inactive | inactive | inactive |  |  | inactive | inactive |  | inactive
COc1cc([C@H]2Oc3cc([C@H]4Oc5cc(O)cc(O)c5C(=O)[C@H]4O)ccc3O[C@H]2CO)ccc1O | inactive | inactive | inactive |  |  | inactive |  | 20.9 µM (active) | inactive | inactive |  | 23.5 µM (active)
C[C@H](c1ccc(F)cc1CCCC(=O)O)N(c1cc(F)ccc1F)S(=O)(=O)c1ccc(Cl)cc1 | inactive | inactive | inactive |  | inactive |  |  | 3.72 µM (active) |  | inactive | 19.2 µM (active) | 18.7 µM (active)
CCOC(=O)[C@H](CCc1ccccc1)N[C@@H](C)C(=O)N1CCCC1C(=O)O (stereo partly drawn) | inactive | inactive | inactive | inactive |  | inactive |  | 8.33 µM (active) | inactive | inactive |  | 18.7 µM (active)
O=C1Nc2ccc(I)cc2C1=Cc1cc(Br)c(O)c(Br)c1 | inactive | inactive | inactive |  |  | inactive |  | 8.33 µM (active) | inactive | inactive | inactive | 14.8 µM (active)
Cc1cnc(Nc2cccc(CN3CCOCC3)c2)nc1Nc1cccc(S(=O)(=O)NC(C)(C)C)c1 | inactive and 4.11 µM (active) | inactive | inactive |  | 4.18 µM (active) | 5.26 µM (active) | 14.8 µM (active) | 2.64 µM (active) |  | 14.8 µM (active) |  | 5.9 µM (active)
OC1CCC(Nc2ncc3nc(Nc4c(F)cc(F)cc4F)n([C@@H]4CCOC4)c3n2)CC1 (stereo partly drawn) | inactive | inactive | inactive | 9.35 µM (active) | 5.26 µM (active) |  |  |  |  |  | inactive | 9.35 µM (active)
CCN1CCN(c2ccc(Nc3cc(N(C)C(=O)Nc4c(Cl)c(OC)cc(OC)c4Cl)ncn3)cc2)CC1 | inactive and 16.4 µM (active) |  | inactive | 18.7 µM (active) | 20.9 µM (active) |  | inactive |  | inactive | inactive | inactive | inactive
CCNC(=O)c1noc(-c2cc(C(C)C)c(O)cc2O)c1-c1ccc(CN2CCOCC2)cc1 | 0.0731 µM (active) |  | 0.165 µM (active) | 0.332 µM (active) | 0.296 µM (active) |  | 0.235 µM (active) | 0.0526 µM (active) | 0.137 µM (active) |  | 0.152 µM (active) | 0.148 µM (active)
N[C@@H](CC(=O)N1CCn2c(nnc2C(F)(F)F)C1)Cc1cc(F)c(F)cc1F | inactive | inactive |  | inactive | inactive |  | inactive | 18.7 µM (active) | inactive | inactive |  | inactive
COc1cc2ncn(-c3cc(OCc4ccccc4S(C)(=O)=O)c(C#N)s3)c2cc1OC | inactive | inactive |  |  | inactive |  |  | 13.2 µM (active) | inactive | inactive |  | 23.5 µM (active)
COc1cc2c(cc1OC)CC(=O)N(CCCN(C)C[C@H]1Cc3cc(OC)c(OC)cc31)CC2 | inactive | inactive | inactive |  |  | inactive |  | 14.8 µM (active) |  | inactive |  | 
NC1(C(=O)N[C@@H](CCO)c2ccc(Cl)cc2)CCN(c2ncnc3[nH]ccc23)CC1 | inactive | inactive |  |  | 5.26 µM (active) | 5.9 µM (active) | 14.8 µM (active) | 0.372 µM (active) |  |  | 30.4 µM (active) | 
CC1=C(CC(=O)O)c2cc(F)ccc2C1=Cc1ccc(S(C)=O)cc1 (stereo not drawn) | inactive | inactive |  | inactive | 18.7 µM (active) |  | 3.72 µM (active) |  |  | inactive |  | 1.48 µM (active)
CCc1cccc(CC)c1NC(=O)N1Cc2[nH]nc(NC(=O)c3ccc(N4CCN(C)CC4)cc3)c2C1 | inactive | inactive |  |  | inactive | 1.18 µM (active) |  | 0.833 µM (active) | inactive |  | 6.07 µM (active) | 14.8 µM (active)
COc1cc(C=CC(=O)O)ccc1O | inactive | inactive |  | inactive | inactive | inactive | inactive | 20.9 µM (active) | inactive | inactive |  | inactive
